# Unmarked numbers belong to inactive results.
# Assays:
# Assay in all cases: log2 ratio of Biotin-Ahx-Ub-VS probe labelling (fragment/DMSO); higher = less target engagement (more negative = stronger competition), active = hit call of the paper (q ≤ 0.05, log2 ratio ≤ -1)
# Settings in all cases: compound concentration: 200 uM; treatment time: 3 h
# USP19 = biological target: T1, USP19 (UniProt O94966)
# T1 sequence (whole entry): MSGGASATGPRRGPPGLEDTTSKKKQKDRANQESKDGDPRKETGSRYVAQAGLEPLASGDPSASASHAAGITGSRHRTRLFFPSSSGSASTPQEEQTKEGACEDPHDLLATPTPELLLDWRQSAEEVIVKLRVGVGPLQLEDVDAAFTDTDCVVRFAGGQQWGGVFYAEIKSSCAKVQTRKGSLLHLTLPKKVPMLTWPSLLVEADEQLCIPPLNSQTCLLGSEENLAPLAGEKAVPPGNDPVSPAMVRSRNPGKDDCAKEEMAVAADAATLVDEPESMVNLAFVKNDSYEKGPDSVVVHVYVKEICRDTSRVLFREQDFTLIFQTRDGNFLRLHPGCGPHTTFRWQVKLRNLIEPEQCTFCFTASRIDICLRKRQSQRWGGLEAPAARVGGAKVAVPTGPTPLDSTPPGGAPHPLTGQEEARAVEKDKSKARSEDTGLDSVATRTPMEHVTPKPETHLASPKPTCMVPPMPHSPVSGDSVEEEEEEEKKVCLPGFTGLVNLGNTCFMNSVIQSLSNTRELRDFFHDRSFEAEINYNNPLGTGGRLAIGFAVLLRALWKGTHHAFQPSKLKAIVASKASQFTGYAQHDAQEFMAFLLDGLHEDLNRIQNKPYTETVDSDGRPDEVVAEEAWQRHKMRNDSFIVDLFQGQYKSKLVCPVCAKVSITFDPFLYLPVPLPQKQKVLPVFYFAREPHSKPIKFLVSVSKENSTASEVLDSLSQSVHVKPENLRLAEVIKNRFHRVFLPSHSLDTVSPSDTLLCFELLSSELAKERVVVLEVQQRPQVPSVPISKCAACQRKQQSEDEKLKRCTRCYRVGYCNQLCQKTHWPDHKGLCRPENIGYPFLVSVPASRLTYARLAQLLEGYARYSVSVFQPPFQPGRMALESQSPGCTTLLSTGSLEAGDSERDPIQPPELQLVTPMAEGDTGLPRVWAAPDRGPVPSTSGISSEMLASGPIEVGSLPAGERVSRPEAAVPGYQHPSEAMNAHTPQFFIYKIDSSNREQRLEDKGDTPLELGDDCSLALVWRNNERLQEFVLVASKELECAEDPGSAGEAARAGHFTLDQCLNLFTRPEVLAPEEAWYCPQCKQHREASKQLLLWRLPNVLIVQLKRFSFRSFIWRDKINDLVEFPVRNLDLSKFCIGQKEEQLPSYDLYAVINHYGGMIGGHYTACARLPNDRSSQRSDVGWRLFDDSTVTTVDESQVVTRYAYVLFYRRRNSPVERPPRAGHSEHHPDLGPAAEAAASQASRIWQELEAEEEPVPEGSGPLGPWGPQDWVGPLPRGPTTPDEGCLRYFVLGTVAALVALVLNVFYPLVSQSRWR
# Outline: (§1)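 Each value is an average log2 ratio of fragment to vehicle, tested by unpaired t-test. The underlying Spectronaut label-free quantities were global-median-normalised, and only proteins with ≥2 unique peptides were included. Triplicate HEK293T lysate samples (495 µg) were exposed to fragment at 200 µM or vehicle for 3 h, then to Biotin-Ahx-Ub-VS at 0.5 µM final for 1 h, before NeutrAvidin enrichment of labelled DUBs, LysC and trypsin digestion, and diaPASEF LC-MS/MS.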
# USP24 = USP24 (UniProt Q9UPU5)
# USP24, sequence (Q9UPU5 whole entry): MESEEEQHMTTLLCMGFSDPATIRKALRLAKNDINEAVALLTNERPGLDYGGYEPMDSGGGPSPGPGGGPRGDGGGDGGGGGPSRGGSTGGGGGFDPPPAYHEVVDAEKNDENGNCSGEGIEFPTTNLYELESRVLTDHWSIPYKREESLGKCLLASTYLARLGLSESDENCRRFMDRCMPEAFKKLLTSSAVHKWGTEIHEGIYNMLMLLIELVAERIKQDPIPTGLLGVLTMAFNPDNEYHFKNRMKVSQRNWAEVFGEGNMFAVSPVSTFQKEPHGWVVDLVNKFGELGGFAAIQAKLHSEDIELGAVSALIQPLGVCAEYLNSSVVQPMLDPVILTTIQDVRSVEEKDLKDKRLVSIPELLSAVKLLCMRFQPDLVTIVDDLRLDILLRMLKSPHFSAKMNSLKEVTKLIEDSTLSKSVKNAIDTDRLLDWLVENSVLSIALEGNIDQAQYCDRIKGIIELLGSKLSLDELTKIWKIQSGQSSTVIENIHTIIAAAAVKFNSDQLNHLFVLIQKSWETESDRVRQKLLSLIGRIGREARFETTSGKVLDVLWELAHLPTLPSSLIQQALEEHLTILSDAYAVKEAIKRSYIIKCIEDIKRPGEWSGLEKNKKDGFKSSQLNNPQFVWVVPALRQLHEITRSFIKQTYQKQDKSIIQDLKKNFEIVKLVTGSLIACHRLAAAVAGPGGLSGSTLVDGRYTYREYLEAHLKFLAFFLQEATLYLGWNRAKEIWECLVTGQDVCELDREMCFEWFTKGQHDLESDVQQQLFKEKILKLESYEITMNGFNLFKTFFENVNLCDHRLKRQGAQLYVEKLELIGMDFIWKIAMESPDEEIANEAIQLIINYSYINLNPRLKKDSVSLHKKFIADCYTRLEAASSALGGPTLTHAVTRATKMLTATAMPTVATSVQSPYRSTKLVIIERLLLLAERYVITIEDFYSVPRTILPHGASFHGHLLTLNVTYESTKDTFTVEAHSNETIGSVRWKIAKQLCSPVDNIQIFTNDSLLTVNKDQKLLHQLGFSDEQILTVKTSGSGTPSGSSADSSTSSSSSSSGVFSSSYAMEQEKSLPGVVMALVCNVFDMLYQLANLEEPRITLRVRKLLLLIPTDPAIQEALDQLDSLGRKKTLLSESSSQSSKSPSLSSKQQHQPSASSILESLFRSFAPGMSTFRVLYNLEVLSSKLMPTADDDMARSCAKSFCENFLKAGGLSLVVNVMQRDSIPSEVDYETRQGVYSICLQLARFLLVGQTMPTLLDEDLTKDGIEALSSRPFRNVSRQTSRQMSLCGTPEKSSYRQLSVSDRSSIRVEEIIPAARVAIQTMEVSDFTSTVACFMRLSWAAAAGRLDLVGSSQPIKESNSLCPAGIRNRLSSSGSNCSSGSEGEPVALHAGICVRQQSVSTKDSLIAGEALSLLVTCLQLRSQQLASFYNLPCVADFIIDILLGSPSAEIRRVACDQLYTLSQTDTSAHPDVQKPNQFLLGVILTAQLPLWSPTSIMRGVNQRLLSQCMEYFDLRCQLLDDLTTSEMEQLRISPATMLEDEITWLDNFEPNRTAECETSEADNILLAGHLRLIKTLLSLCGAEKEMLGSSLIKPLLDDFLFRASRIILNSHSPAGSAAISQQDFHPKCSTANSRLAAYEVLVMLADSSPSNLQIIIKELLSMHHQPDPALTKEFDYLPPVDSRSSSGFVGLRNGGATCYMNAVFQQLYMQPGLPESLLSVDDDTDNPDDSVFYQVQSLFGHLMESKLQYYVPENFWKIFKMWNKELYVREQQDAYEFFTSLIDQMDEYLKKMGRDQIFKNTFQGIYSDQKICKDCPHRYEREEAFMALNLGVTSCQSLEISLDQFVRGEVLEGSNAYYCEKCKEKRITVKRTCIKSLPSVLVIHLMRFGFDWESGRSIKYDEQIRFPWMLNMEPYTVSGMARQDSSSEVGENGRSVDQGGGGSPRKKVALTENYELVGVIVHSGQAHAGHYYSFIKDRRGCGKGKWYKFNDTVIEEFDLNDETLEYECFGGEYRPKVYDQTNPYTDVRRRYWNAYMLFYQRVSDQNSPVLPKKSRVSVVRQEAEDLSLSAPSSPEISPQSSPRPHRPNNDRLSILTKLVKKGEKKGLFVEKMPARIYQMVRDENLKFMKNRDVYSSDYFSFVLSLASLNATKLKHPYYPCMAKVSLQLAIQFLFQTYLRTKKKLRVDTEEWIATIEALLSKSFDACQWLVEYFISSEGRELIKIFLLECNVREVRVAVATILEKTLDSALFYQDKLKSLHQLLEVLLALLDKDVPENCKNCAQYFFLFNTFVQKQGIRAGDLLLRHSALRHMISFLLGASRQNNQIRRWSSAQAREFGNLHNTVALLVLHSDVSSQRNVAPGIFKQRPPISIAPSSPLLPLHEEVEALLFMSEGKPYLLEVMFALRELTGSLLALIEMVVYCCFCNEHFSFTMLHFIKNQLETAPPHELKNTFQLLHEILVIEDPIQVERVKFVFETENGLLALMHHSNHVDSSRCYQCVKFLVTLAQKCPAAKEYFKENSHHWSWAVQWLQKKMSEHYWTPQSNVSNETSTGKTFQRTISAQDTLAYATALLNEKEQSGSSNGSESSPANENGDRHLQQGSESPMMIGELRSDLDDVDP
# Outline: as §1
# USP25 = biological target: T2, USP25 (UniProt Q9UHP3)
# T2 sequence (whole entry): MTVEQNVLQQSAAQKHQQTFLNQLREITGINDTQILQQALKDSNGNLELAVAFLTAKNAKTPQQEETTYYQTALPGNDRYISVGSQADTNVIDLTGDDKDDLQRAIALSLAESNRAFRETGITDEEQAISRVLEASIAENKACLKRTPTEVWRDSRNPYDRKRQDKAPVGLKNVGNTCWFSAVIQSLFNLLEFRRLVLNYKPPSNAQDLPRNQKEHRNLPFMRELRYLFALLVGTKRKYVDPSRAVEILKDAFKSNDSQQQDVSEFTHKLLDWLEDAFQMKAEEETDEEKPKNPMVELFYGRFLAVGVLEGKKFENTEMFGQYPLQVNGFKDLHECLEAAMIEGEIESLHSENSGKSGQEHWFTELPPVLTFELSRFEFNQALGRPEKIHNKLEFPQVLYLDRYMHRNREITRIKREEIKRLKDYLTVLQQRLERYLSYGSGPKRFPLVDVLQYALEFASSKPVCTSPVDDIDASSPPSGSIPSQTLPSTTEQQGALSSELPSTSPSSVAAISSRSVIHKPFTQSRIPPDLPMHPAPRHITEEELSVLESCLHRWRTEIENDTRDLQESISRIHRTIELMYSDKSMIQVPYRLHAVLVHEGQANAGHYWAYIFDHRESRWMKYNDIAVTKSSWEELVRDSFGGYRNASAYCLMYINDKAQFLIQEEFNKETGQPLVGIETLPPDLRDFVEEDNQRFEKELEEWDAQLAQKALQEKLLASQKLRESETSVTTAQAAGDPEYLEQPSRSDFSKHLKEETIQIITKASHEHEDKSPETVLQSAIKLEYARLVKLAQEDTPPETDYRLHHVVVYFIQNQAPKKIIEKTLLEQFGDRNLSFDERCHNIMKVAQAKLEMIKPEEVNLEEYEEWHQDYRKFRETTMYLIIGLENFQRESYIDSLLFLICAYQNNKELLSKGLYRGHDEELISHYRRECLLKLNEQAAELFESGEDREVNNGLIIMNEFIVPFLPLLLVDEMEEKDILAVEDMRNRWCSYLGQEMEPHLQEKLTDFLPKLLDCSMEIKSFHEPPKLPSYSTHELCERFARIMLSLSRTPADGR
# Outline: as §1
# USP28 = biological target: T3, USP28 (UniProt Q96RU2)
# T3 sequence (whole entry): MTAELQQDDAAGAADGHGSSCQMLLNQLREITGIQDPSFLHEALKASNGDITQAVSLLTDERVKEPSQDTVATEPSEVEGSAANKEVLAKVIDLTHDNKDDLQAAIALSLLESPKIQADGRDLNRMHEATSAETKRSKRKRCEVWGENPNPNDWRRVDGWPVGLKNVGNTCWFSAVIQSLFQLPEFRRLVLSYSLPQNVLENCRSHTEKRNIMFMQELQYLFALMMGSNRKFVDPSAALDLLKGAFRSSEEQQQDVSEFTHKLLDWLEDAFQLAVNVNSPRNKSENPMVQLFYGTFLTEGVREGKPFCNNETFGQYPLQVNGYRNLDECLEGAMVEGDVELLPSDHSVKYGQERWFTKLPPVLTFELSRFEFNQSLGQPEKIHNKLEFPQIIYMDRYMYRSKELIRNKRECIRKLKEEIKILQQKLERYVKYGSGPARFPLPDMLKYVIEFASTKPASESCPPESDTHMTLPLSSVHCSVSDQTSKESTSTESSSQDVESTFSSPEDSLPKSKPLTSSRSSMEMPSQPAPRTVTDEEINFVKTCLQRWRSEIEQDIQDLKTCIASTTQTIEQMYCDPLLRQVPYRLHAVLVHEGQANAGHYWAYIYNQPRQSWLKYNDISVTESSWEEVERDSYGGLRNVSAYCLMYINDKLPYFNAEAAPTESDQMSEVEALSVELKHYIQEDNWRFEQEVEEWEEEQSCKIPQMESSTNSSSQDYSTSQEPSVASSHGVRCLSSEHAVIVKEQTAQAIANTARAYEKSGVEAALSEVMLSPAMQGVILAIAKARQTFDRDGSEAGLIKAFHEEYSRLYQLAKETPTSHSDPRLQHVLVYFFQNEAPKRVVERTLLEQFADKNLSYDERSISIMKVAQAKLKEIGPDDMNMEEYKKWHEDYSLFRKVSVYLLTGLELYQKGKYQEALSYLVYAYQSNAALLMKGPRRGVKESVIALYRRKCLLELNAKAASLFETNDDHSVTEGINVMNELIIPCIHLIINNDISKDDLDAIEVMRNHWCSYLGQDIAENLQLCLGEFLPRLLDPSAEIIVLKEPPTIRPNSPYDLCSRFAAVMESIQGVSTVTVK
# Outline: as §1
structure (smiles),measurement,setting,value
Cc1cc(NC(=O)CCl)n(-c2ccccc2)n1,log2 ratio of Biotin-Ahx-Ub-VS probe labelling,USP19,-0.106
same,log2 ratio of Biotin-Ahx-Ub-VS probe labelling,USP24,-0.201
same,log2 ratio of Biotin-Ahx-Ub-VS probe labelling,USP25,-0.721
same,log2 ratio of Biotin-Ahx-Ub-VS probe labelling,USP28,-1.03 (active)

# From the supplement of paper PMC11732987, “Enantioselective OTUD7B fragment discovery through chemoproteomics screening and high-throughput optimisation” (Communications Chemistry, 2025)
